# BAZ2B block: qHTS Assay for Inhibitors of BAZ2B | Bromodomain adjacent to zinc finger domain protein 2B (Homo sapiens), Q9UIF8 | AlphaScreen BAZ2B-H3K14Ac peptide displacement | Potency, µM (doses to about 114 µM), actives largely listed as inhibitors | hit rate 4.4% among 360,000; also: nearly all actives have a fitted effect of over 60% in size
#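 AlphaScreen displacement: compounds (up to 110uM) incubated 30 min at room temperature with a preformed 50 nM BAZ2B/50 nM biotinylated H3K14Ac peptide complex in PBS pH 7.4 with Tween-20. Donor and acceptor beads at 10 ug/mL final added, 20 min light-protected before reading.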
# JMJD2A Tudor inh: qHTS Assay for Inhibitors of JMJD2A-Tudor Domain | AlphaScreen JMJD2A-Tudor / H3K4me3 peptide binding | Potency, µM (titrated, usually from 114 µM), usual class: inhibitors | hit rate 4.4% among 390,000 | Lysine-specific demethylase 4A (Homo sapiens), O75164 | AID 504339, 2011; also: nearly all actives have a fitted effect of over 50% in size
# HP1b binding inh: HTS for Inhibitors of HP1-beta Chromodomain Interactions with Methylated Histone Tails; Chromobox protein homolog 1 (Homo sapiens), P83916; AlphaScreen HP1-beta / biotin-H3K9me3 peptide binding; Potency, µM (doses to about 114 µM), actives largely listed as inhibitors; hit rate 0.56% among 390,000; also: nearly all actives have a fitted effect of over 70% in size
#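 HP1-beta protein (50 nM final) preincubated 30 min at room temperature with biotinylated H3(1-18)K9me3 peptide (50 nM) in PBS pH 7.4, 0.01% Tween-20, then compound added for 30 min. AlphaScreen streptavidin donor/nickel chelate acceptor beads (10 ug/mL final), 30 min dark, luminescence read.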
# PLK1 PBD inh: qHTS for Inhibitors of PLK1-PDB (polo-like kinase 1 - polo-box domain): Primary Screen; Plk1 PBD binding of FITC phosphopeptide, fluorescence polarization; AID 720504, 2013; Potency, µM, most hits filed as inhibitors; hit rate 2.8% among 360,000; also: series mostly up to about 57 µM; nearly all actives have a fitted effect of over 65% in size
# Sfp PPTase inh: qHTS Assay for Inhibitors of Bacillus subtilis Sfp phosphopantetheinyl transferase (PPTase); AID 1490, 2009; Potency, µM, actives largely listed as inhibitors; hit rate 3.5% among 310,000; Biochemical Sfp PPTase activity, qHTS;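 also: the enzyme is Sfp with the accession as filed and its product quenches rhodamine fluorescence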
#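 Fluorescence-quenching assay: 15 nM Sfp-PPTase preincubated 15 min at room temperature with compound, then 5 uM rhodamine-CoA and 12.5 uM BHQ-2-labelled YbbR peptide added. Fluorescence (ex 525/em 598 nm) read at start and after 30 min; difference gives rate.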
# G9a block: qHTS Assay for Inhibitors of Histone Lysine Methyltransferase G9a; hit rate 8.8% among 350,000; Potency, µM (highest dose often 102 µM), usual class: inhibitors; Histone-lysine N-methyltransferase EHMT2 (Homo sapiens), Q96KQ7; G9a H3K9 monomethylation, AlphaScreen, 2 h; AID 504332, 2011; also: nearly all actives have a fitted effect of over 75% in size
#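 Step 1: enzyme (final 20 nM) with compound, 15 min RT. Step 2: substrate peptide 500 nM and SAM 20 uM, 2 h RT. Step 3: anti-H3K9me1 antibody and AlphaScreen beads, 10 min, then plate read.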
# A number is an active result; – = inactive; ? = inconclusive; · = not tested or not shown; [ ] = another dose, or the depositor's remark. The list is not random: actives were taken first. Their share in the collection is about 12%. Calls follow the shape of the dose curve; as a rule, active = well fitted curve in the direction sought with a large enough effect; inconclusive = small, poorly fitted or top-dose-only effect, or another doubt; inactive = no such curve, though single readings can be large; an effect the other way counts as inactive or inconclusive.
SMILES,BAZ2B block,JMJD2A Tudor inh,HP1b binding inh,PLK1 PBD inh,Sfp PPTase inh,G9a block
O=C(COc1ccccc1)Nc1ccc(S(=O)(=O)N2CCCC2)cc1,–,–,–,–,–,50µM
C=CCN(c1ccccc1)S(=O)(=O)c1cccc(C(=O)NCc2ccco2)c1,·,–,–,–,·,·
CC(=O)Nc1ccc(SC(Sc2ccc(NC(C)=O)cc2)c2ccccc2)cc1,·,–,–,17µM,·,·
O=C1CCCC(O)=C1Sc1ccccc1C(=O)O,79.4µM,22.4µM,25.1µM,21.2µM,56.2µM,25.1µM
CN1c2ccc([N+](=O)[O-])cc2N(C)C1(C)c1ccccc1 (stereo not given),8.91µM,10µM,10µM,–,?,·
COc1cc(Cl)c(C)cc1NC(=O)CSc1sc2c(O)cc(=O)[nH]c2c1C#N,39.8µM,56.2µM,–,15µM,?,?
O=C(O)CCNC(=O)c1ccccc1,–,–,–,–,–,–
COc1ccc(Br)c(C(=O)N2CCN(S(=O)(=O)c3cccs3)CC2)c1,89µM,–,–,–,–,–
CC(=O)N1CCc2cc(S(=O)(=O)NCCC(=O)Nc3cccc(C)c3)ccc21,–,–,–,–,–,–[12.7 µM]
OC(C#CCN1CCOCC1)(c1ccccc1)C1CC1 (stereo not given),?,–,–,–,–,45µM
CC1CCC(C(=O)NNC(=O)c2cc(-c3ccco3)[nH]n2)CC1 (stereo not given),–,–,–,–,–,–
COc1ccc2c(c1)CCc1sc(NC(=O)c3ccc(Br)cc3)nc1-2,–,–,–,·,·,?
Clc1ccc(-c2nnc3sc(-c4ccc(Br)o4)nn23)c(Cl)c1,–,–,–,–,–,–[2.33 µM]
CCOc1ccccc1CNC(=O)c1cnc2sc(N3CCCC3)nn2c1=O,–,–,–,·,·,–
CCOC(=O)c1cc(-c2ccccc2)sc1NC(=O)CCN1C(=O)c2ccccc2C1=O,–,–,–,–,–,–
CCC(CC)C(=O)Nc1nnc(SCc2cc(=O)n3cccc(C)c3n2)s1,–,–,–,·,·,–
NC(=O)c1ccc[n+](CC(=O)c2ccccc2)c1,–,–,–,–,–,?
CCN1CCN(c2ccc(S(=O)(=O)N3CCCCC3)cc2NC(=O)c2sccc2C)CC1,?,–,–,–,·,2.2µM
CCOc1cc(/C=C2\CCCc3c2nc2ccccc2c3C(=O)O)ccc1OC,79µM,89µM,–,3µM,10µM,?
COc1ccc(Cc2nn3c(-c4cc(OC)c(OC)c(OC)c4)nnc3s2)cc1,–,79µM,?,24µM,–,?
Cc1c(C)n(C(=O)CSc2nc3ccccc3[nH]2)c2ccccc12,?,?,–,–,–,50.1µM
O=C1CCC(C(=O)OCc2cc(Cl)ccc2OC(F)F)N1 (stereo not given),–,40µM,–,27µM,–,–
Cn1c(=O)c2cc(S(=O)(=O)NC(Cc3ccccc3)C(=O)NCC3CCCO3)ccc2n(C)c1=O (stereo not given),–,–,–,–,–,–
CCN1C(=O)[C@H]2[C@@H](c3ccc(-c4ccc(F)cc4)c(OC)c3)N[C@@](C)(C(=O)OC)[C@H]2C1=O,56µM,?,–,–,·,?
CCCCC(=O)Nc1ccc(S(=O)(=O)N2CCCCC2c2cccnc2)cc1 (stereo not given),–,–,–,–,–,–
COc1cc(C(=O)NNC(=O)CN2C(=O)NC(C)(c3ccc(C)cc3)C2=O)cc(OC)c1OC (stereo not given),–,–,–,–,·,–[12.7 µM]
O=C(Cn1c(=O)n(Cc2ccco2)c(=O)c2cc(Cl)ccc21)NCC1CCCO1 (stereo not given),–,–,–,–,40µM,–[12.7 µM]
CCCCn1c(N)c(N(CC)C(=O)CSCC(=O)Nc2ccc(OC)cc2)c(=O)[nH]c1=O,–,–,–,–,·,50.1µM
CCc1nc2c(OCC(=O)C(C)(C)C)cccn2c1N(C)C(=O)c1ccco1,·,·,·,–,·,·
